Screens deposited in PubChem by several laboratories.
PfG6PD inh = PfG6PD enzyme inhibitors, primary screen, biochemical, fluorescence intensity, uHTS. inhibition, % at 20 µM. glucose-6-phosphate dehydrogenase-6-phosphogluconolactonase (Plasmodium falciparum 3D7). PfGluPho enzyme, NADPH resazurin-diaphorase fluorescence. AID 504690, 2011. actives 0.78% (n = 350,000);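 active = inhibition reaching at least a set limit at 20 µM in the primary screen, cut at about 59% in these data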
FAS TE block = FAS thioesterase domain inhibitors, primary screen, biochemical, fluorescence intensity, uHTS. recombinant FAS-TE, OMFH fluorogenic substrate, fluorescence endpoint. AID 602261, 2012. inhibition, % at 15 µM. actives 0.67% (n = 360,000). Fatty acid synthase (Homo sapiens), P49327;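 active = compounds whose normalised, plate-corrected inhibition of enzyme fluorescence in the single-dose primary screen is 50% or more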
Neddylation inh = inhibitors of cullin neddylation, primary screen, biochemical, TR-FRET, uHTS, NAE and Ubc12 | NEDD8-conjugating enzyme Ubc12 (Homo sapiens) + NEDD8-activating enzyme E1 regulatory … | calls only at 25 µM | actives 0.58% (n = 360,000) | AID 651699, 2012; in the data active = inhibition above about 36%
Target sequence (P61081 whole entry, looked up): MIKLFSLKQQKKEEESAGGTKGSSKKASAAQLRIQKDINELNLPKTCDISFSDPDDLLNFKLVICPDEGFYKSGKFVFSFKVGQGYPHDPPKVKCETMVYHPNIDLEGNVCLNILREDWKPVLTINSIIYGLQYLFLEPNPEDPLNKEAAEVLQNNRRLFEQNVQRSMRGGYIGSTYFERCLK
Target sequence (Q13564 whole entry, looked up): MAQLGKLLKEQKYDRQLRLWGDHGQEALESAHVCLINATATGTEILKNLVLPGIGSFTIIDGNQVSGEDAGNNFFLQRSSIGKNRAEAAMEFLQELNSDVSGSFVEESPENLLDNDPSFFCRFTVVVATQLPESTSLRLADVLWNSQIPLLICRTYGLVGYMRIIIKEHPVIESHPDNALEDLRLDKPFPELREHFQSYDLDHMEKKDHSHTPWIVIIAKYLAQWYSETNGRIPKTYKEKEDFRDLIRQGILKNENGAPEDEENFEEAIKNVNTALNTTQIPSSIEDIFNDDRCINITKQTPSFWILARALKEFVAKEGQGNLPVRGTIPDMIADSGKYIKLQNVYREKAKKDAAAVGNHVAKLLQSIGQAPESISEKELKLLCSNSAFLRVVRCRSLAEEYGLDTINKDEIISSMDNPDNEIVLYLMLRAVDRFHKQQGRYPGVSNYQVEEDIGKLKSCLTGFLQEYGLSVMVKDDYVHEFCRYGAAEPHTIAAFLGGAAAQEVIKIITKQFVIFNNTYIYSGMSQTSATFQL
KLK7 zymogen act = proKLK7 zymogen activators, primary screen, biochemical, fluorescence intensity; Kallikrein-7 (Homo sapiens), P49862; purified proKLK7, EDANS-DABCYL substrate fluorescence; 100% is mature enzyme control, 0% vehicle; activation, % at 7 µM; actives 0.9% (n = 370,000); AID 652039, 2013;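 active = activation above the mean of all tested compounds plus 3 SD, computed per campaign excluding outliers beyond control limits, cut at about 13% in these data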
proKLK7 act conf = proKLK7 zymogen activators, confirmation, biochemical, fluorescence intensity, triplicate | purified proKLK7, EDANS-DABCYL substrate fluorescence; scaled: vehicle 0, mature enzyme 100 | shares compounds with KLK7 zymogen act | actives 68% (n = 3,200) | activation, % at 7 µM;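 active = activation, as change over the incubation, above the mean of all tested compounds plus 3 SD, cut at about 13% in these data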
EDANS interfere = EDANS-DABCYL substrate optical interference, artefact control for kallikrein-7 zymogen activator project, biochemical, fluorescence intensity, high throughput. shares compounds with KLK7 zymogen act. no enzyme, 4 h; solvent 0%, active enzyme control 100%. activation, % at 7 µM. actives 80% (n = 3,200);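 active = activation above the all-compound mean plus 3 SD, ignoring values outside control-based bounds, cut at about 4.8% in these data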;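 also: value is the 4 h activation minus the activation read at time zero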
K7 EDANS ctr = optically interferes with EDANS-DABCYL fluorescence, kallikrein-7 activator counter-screen. shares compounds with KLK7 zymogen act. EDANS-DABCYL peptide fluorescence interference, no enzyme. EC50, µM. actives 20% (n = 250). AID 720493;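 active = compounds that raise the fluorescence signal in this interference counterscreen, with EC50 at or below 10 µM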;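 also: intact quenched peptide substrate alone read at 355 nm excitation and 520 nm emission; signal is fluorescence gain from T0 to T4 after four hours at room temperature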
Of the large screens only hits and unclear results are named; the others gave an inactive call (follow-up assays come after a bar, where shown). Only some compounds are listed: those with a hit (about 2.7% of all), similar ones and a draw of the others.

CCN(C(=O)c1cc2c(=O)n3ccccc3nc2n1C)C1CCCCC1	KLK7 zymogen act 67 (not shown: Neddylation inh) | proKLK7 act conf 66 | EDANS interfere 80
COc1ccc(-c2cc(=O)oc3cc(OC(=O)C4CCCCC4)c(Cl)cc23)cc1	KLK7 zymogen act 64 (not shown: Neddylation inh) | proKLK7 act conf 64 | EDANS interfere 37 | K7 EDANS ctr inactive
O=C(OC12CCCN(C1)/C(=C/c1cccc(Cl)c1)C2)c1ccc(F)cc1 (stereo unspecified)	none (no result: PfG6PD inh, FAS TE block, Neddylation inh)
CS(=O)(=O)NN1C(=O)c2ccccc2NC1c1cccc2cccnc12 (stereo unspecified)	none
Cc1nc2ccc(S(=O)(=O)N3CCCCC3)cc2s1	none
COc1ccc(C2Nc3ccccc3C(=O)N2NS(C)(=O)=O)cc1 (stereo unspecified)	KLK7 zymogen act 61 (not shown: Neddylation inh) | proKLK7 act conf inactive | EDANS interfere 11
CCOC(=O)c1cc2c(=O)n3ccccc3nc2n(CCCOC)c1=NC(=O)c1ccncc1	KLK7 zymogen act 17.7 (not shown: Neddylation inh) | proKLK7 act conf inactive | EDANS interfere inactive
COC(=O)[C@H](C(C)C)N1CCc2nnn(CC3CCCCC3)c2-c2ccccc2S1(=O)=O	none (no result: PfG6PD inh, FAS TE block, Neddylation inh)
NC(Cc1ccc(F)cc1)c1csc(NC(=O)NC(c2ccccc2)c2ccccc2)n1 (stereo unspecified)	none (no result: PfG6PD inh)
COC(=O)C1=CN(CC2CCCO2)C=C(C(=O)OC)C1c1cc(OC)c(OC)c(OC)c1 (stereo unspecified)	KLK7 zymogen act 16 (not shown: Neddylation inh) | proKLK7 act conf inactive | EDANS interfere inactive
COc1cccc(-c2cccc(-c3nc(C(=O)NCc4ccc5c(c4)OCO5)cc4c3[C@H](CCO)N(S(=O)C(C)(C)C)C4)c2)c1 (stereo partly specified)	none (no result: PfG6PD inh)
COCCCNC(=O)C[C@H]1C[C@@]2(C(=O)OC)C(=C[C@H](C(C)C)O[C@@H]2C2CC2)N(CCC2=CCCCC2)C1=O	none (no result: PfG6PD inh, FAS TE block, Neddylation inh)
CN1C(=O)c2cccc3c(S(=O)(=O)Nc4ccccn4)ccc1c23	none
Cc1oc2cc(O)ccc2c(=O)c1Oc1ccccc1	KLK7 zymogen act 54 (not shown: Neddylation inh) | proKLK7 act conf 74 | EDANS interfere 75
COc1ccc2cc3cc(C(=O)NC(C)C)oc3nc2c1	KLK7 zymogen act 35 (not shown: Neddylation inh) | proKLK7 act conf 78 | EDANS interfere 83
CC(C)CN1CN2Cc3ccccc3C2CS1(=O)=O (stereo unspecified)	none (no result: PfG6PD inh, FAS TE block, Neddylation inh)
COP(=O)(OC)c1nc(-c2cccc3ccccc23)oc1N1CCOCC1	KLK7 zymogen act 77 (not shown: Neddylation inh) | proKLK7 act conf 63 | EDANS interfere 64
C=CCNC(=O)c1cc(Cl)ccc1Cl	none
O=S(=O)(c1ccccc1F)N1CCC(c2nc3ccccc3o2)CC1	none (no result: PfG6PD inh, FAS TE block, Neddylation inh)
C[C@@H]1/C=C/CC(=O)N[C@H](c2ccc3ccccc3c2)[C@H](C)/C=C/CC(=O)N[C@@H]1c1ccc2ccccc2c1	none (no result: PfG6PD inh, FAS TE block, Neddylation inh)
CCCNC(=O)N(C)C[C@H]1Oc2cc(Br)ccc2S(=O)(=O)N([C@@H](C)CO)C[C@@H]1C	none
O=c1oc2cc(O)ccc2c2oc3cc(O)ccc3c12	KLK7 zymogen act 72 (not shown: Neddylation inh) | proKLK7 act conf 62 | EDANS interfere 72
COc1cc2c(cc1OC)CN(C(=O)CSc1n[nH]c(N)n1)CC2	KLK7 zymogen act 18 | proKLK7 act conf inactive | EDANS interfere inactive
CC(C)OC(=O)/C(=C\c1cccnc1)NC(=O)c1ccccc1	none
Cc1cccc(C)c1Nc1c(-c2ccc(N3CCOCC3)cc2)nc2cnccn12	none (not shown: Neddylation inh)
Cc1ccc(S(=O)(=O)Oc2ccc(/C=C(/NC(=O)c3ccccc3)C(=O)NCCC(=O)O)cc2)cc1	none
O=C(O)c1ccc(N2N=C(c3ccccc3)CC2c2ccccc2)cc1 (stereo unspecified)	KLK7 zymogen act 64 | proKLK7 act conf 64 | EDANS interfere 75
O=C(COC(=O)c1cc(Br)ccc1O)NNC(=O)c1cccs1	KLK7 zymogen act 25 | proKLK7 act conf 21 | EDANS interfere 24
CNC(=O)[C@@H](NC(=O)[C@H](CC(C)C)[C@H](O)C(=O)NO)C(C)(C)C	none (no result: PfG6PD inh, FAS TE block, Neddylation inh)
COC(=O)C(C)Oc1ccc2c3c(c(=O)oc2c1)CCCCC3 (stereo unspecified)	KLK7 zymogen act 25 (not shown: Neddylation inh) | proKLK7 act conf inactive | EDANS interfere inactive
COc1cccc2cc(-c3cc(=O)oc4ccc(OCC(C)=O)cc34)oc12	none
COC(=O)CC(=O)CSc1nc(C)cc(C)c1C#N	KLK7 zymogen act 20.4 (not shown: Neddylation inh) | proKLK7 act conf 93.0 | EDANS interfere 91.3
c1ccc(CCSc2nnc(-c3cccnc3)n2Cc2ccccc2)cc1	none (no result: PfG6PD inh, FAS TE block, Neddylation inh)
Cc1ccc2nc(-c3ccc(SCC(=O)Nc4nnc(C)s4)nc3)[nH]c2c1	KLK7 zymogen act 14 (not shown: Neddylation inh) | proKLK7 act conf inactive | EDANS interfere 6.0
Cc1nc(-c2ccccc2)nc2sc(C(=O)c3ccc(F)cc3)c(N)c12	none
O=C1CC(O)(C(F)F)Oc2ccc3ccccc3c21 (stereo unspecified)	KLK7 zymogen act 47 (not shown: Neddylation inh) | proKLK7 act conf inactive | EDANS interfere inactive
Cc1cccc2c1-c1sc(C(=O)NCCCN3CCC(C)CC3)cc1CO2	KLK7 zymogen act 49 | proKLK7 act conf 64 | EDANS interfere 65
Cc1ccc2c(c1)N(CCCC(=O)NCc1cccs1)C(=O)CO2	none (no result: PfG6PD inh, FAS TE block, Neddylation inh)
CC(C)NC(=O)c1cc(C2CCCCN2C(=O)c2ccccc2)on1 (stereo unspecified)	none (no result: PfG6PD inh)
COc1cc(OC)c(/C=N/NC(=O)c2ccncc2)c(OC)c1	KLK7 zymogen act 14 | proKLK7 act conf inactive | EDANS interfere 9.1
CCCc1cc(=O)oc2cc(C)cc(OCC(=O)O)c12	KLK7 zymogen act 19 (not shown: Neddylation inh) | proKLK7 act conf 36 | EDANS interfere 34
CNC(=O)NC(=O)C(C)OC(=O)c1c2c(nc3ccccc13)/C(=C/c1cccs1)CC2 (stereo unspecified)	Neddylation inh active, KLK7 zymogen act 50 | proKLK7 act conf 85 | EDANS interfere 73
CC(C)(C)CSc1nnc(-c2cccnc2)n1Cc1ccccc1	none (no result: PfG6PD inh, FAS TE block, Neddylation inh)
C=CCN1C(=O)[C@@H](CC(=O)N2CCCCC2)[C@]2(C(=O)OC)CCCCC=C12	none (no result: PfG6PD inh, FAS TE block, Neddylation inh)
COc1ccc2cc3cc(C(=O)NCc4cccnc4)oc3nc2c1	KLK7 zymogen act 45 (not shown: Neddylation inh) | proKLK7 act conf 54 | EDANS interfere 53
CCCOc1nc2ccccc2cc1/C=C/C(=O)O	KLK7 zymogen act 17 (not shown: Neddylation inh) | proKLK7 act conf inactive | EDANS interfere 11
COc1cc2c(cc1OC)CN(CC(=O)Nc1ccc(C#N)cc1)CC2	KLK7 zymogen act 17 (not shown: Neddylation inh) | proKLK7 act conf inactive | EDANS interfere inactive
